Where “and” joins values, the source holds several entries; their conditions need not be identical. Identical values can stand only once. Hit rate of the full screen: of about 16,000 compounds, about 2,600 (16%) were called active. Not shown: some 20% with an inconclusive outcome. Calls come from the whole dose curve; as a rule, active = well fitted curve in the direction sought with a large enough effect; inconclusive = small, poorly fitted or top-dose-only effect, or effect the other way; inactive = no such curve, though single readings can be large or run the other way. Not all results are given here. Some compounds were tested as several samples or in several runs, with calls that do not always agree. Square brackets hold non-standard residues; d marks the D form. Peptide text beside a SMILES is read from it. * marks the point of attachment. ξ: configuration not given here. Cbz = O=C(OCc1ccccc1)*; OBn = c1ccc(CO*)cc1; ξP = O=C(O)C1CCCN1
What follows are molecules tested against Cytochrome P450 2D6 (Homo sapiens) (UniProt P10635) (assay: Cytochrome panel assay with activity outcomes). Conditions: recombinant CYP, pro-luciferin dealkylation, luminescence, p450-cyp2d6; series mostly up to 57.1 µM.
Chain of Cytochrome P450 2D6 (Homo sapiens) (P10635 whole entry, looked up): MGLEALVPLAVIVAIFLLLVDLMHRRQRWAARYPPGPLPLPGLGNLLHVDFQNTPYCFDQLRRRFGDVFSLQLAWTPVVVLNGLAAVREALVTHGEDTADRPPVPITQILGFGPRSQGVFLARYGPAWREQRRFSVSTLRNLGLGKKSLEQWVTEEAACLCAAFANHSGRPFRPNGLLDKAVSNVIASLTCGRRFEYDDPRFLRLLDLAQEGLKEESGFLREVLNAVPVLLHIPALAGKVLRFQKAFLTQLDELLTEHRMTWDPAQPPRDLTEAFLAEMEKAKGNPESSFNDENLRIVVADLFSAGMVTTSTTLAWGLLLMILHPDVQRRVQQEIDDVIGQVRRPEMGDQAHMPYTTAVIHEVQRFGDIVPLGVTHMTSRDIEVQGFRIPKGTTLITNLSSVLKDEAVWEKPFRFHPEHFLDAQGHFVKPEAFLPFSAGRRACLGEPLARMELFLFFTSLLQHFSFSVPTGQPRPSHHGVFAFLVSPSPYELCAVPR
`COc1cccc(NC(=S)NNC(=O)C(C)n2nc(C)c([N+](=O)[O-])c2C)c1` (centres undefined) was tested, and the AC50 was “inactive”.
`C/C=C\C(=O)N(CC)c1ccccc1C` was tested, and the activity, negative = inhibition was 5.93% [at 25.6 µM] (inactive).
With `COc1ccc2cc(CCC(C)=O)ccc2c1` the AC50 was “inactive”.
In the case of `CCN1C(=O)[C@H]2[C@H]3[C@H](O)[C@H](O)C/C(=N/O[C@@H](C)c4cn([C@H](CO)Cc5ccccc5)nn4)[C@@H]3CC[C@@H]2C1=O`, the activity, negative = inhibition is reported as 6.53% [at 11.4 µM] (inactive) and -9.99% [at 11.4 µM] (inactive).
In the case of `O=C(O)CSc1cc(-c2ccccc2)nc2ccccc12`, the activity, negative = inhibition is reported as 3.96% [at 11.4 µM] (inactive).
For `Cc1cc2c(cc1C)-c1nnc(-c3ccc4ccccc4n3)n1C(C)(C)C2`, the AC50 was “inactive”.
In the case of `c1ccc(-c2cccc(N3CC4(CCNCC4)C3)c2)cc1`, the AC50 is reported as 20 µM (active).
`CC(C)(C)c1cc2c(O)c(c1)Cc1cc(C(C)(C)C)cc(c1O)Cc1cc(C(C)(C)C)cc(c1O)Cc1cc(C(C)(C)C)cc(c1O)Cc1cc(C(C)(C)C)cc(c1O)Cc1cc(C(C)(C)C)cc(c1O)Cc1cc(C(C)(C)C)cc(c1O)Cc1cc(C(C)(C)C)cc(c1O)C2` was tested, and the activity, negative = inhibition was 12.2% [at 11.4 µM] (inactive).
In the case of `O=C(NCc1ccccc1Cl)c1cnccn1`, the AC50 is reported as “inactive”.
`Fc1ccc(-c2cn3cc(C(F)(F)F)cc(Cl)c3n2)cc1` was tested, and the AC50 was “inactive”.
In the case of `CCNc1ncc2nc(-c3cccs3)c(=O)n(Cc3cccc(OC)c3)c2n1`, the AC50 is reported as “inactive”.
In the case of `Cc1ccc2nc(-c3ccc(NC(=O)c4ccc(N)cc4)c(S(=O)(=O)O)c3)sc2c1`, the activity, negative = inhibition is reported as 10.5% [at 11.4 µM] (inactive).
With `COc1ccc(-c2cc(C(=O)NCc3cccnc3)no2)cc1OC` the AC50 was “inactive”.
With `COC(=O)[C@@]1(Cc2ccccc2)[C@@H]2C(=CC(=O)[C@H]2CC(=O)C(=O)N(C)C)CN1C(=O)c1ccccc1` the AC50 was “inactive”.
For `COc1ccc2cc(C)c3nnc(SCC(=O)Nc4nc(-c5ccccc5)cs4)n3c2c1`, the AC50 was “inactive”.
With `C/C(CCN1CCc2nc(-c3ccccc3)c(-c3ccccc3)cc2C1)=N\OC[C@@H](O)[C@@H]1O[C@@H]2OC(C)(C)O[C@@H]2[C@H]1O` the activity, negative = inhibition was 12.8% [at 11.4 µM] (inactive).
In the case of `O=c1c(-c2ccc(Cl)cc2)nc2cnc(N3CCNCC3)nc2n1Cc1ccc(F)cc1`, the AC50 is reported as “inactive”.
`OCCN(CCO)c1ncnc2nc[nH]c12` was tested, and the activity, negative = inhibition was -3.25% [at 11.4 µM] (inactive).
For `C(=N\Nc1nc(Nc2ccccc2)nc(N2CCOCC2)n1)/c1c[nH]c2ccccc12`, the AC50 was “inactive”.
For `O=C(COC(=O)c1cccnc1Cl)c1ccccc1`, the AC50 was “inactive”.
For `CCN1CCC[C@H]1CNC(=O)c1c(OC)ccc(Br)c1OC`, the AC50 was “inactive and 200 nM (active)”.
For `CN(C)C(=O)c1ccc(-c2ccc3ncnc(Nc4ccc(F)cc4)c3c2)cc1`, the AC50 was 10 µM (active).
With `O=C(c1ccco1)N1CCN(c2cc(=O)n(C3CCCCC3)c(=O)[nH]2)CC1` the AC50 was “inactive”.
For `Cc1cc(-c2ccc(Cl)cc2)oc(=O)c1NC(=O)c1ccccc1`, the AC50 was “inactive”.
`COc1ccc(N2C(=O)CC(S/C(N)=N/N=C(\C)c3cccs3)C2=O)cc1` (centres undefined) was tested, and the AC50 was “inactive”.
`O=C(CCCN1C(=O)C2C3C=CC(C3)C2C1=O)N1CCN(c2ccccc2)CC1` (centres undefined) was tested, and the AC50 was “inactive”.
For `CN(C)c1cc[n+](CC(=O)Nc2cc(C(F)(F)F)ccc2Cl)cc1`, the AC50 was 0.126 µM (active).
With `C[C@@]12C[C@H](O)[C@@H]3[C@H](CCC4=CC(=O)CC[C@]43C)[C@H]1CC[C@@H]2c1csc(N)n1` the activity, negative = inhibition was -10.6% [at 11.4 µM] (inactive).
`COC(=O)Nc1ccc2[nH]cc(CCNC(C)=O)c2c1` was tested, and the AC50 was “inactive”.
In the case of `N#Cc1ccc(-c2ccccc2)nc1SCC(=O)c1cccc(Cl)c1`, the AC50 is reported as “inactive”.
For `CC[C@]1(O)C[C@@H]2CN(CCc3c([nH]c4ccccc34)[C@](C(=O)OC)(c3cc4c(cc3OC)N(C)[C@H]3[C@](O)(C(=O)OC)[C@@H](C(=O)OC)[C@@]5(CC)C=CCN6CC[C@@]43[C@@H]65)C2)C1`, the AC50 was “inactive”.
`CCCCn1nc2cc(C(=O)NCC3CC3)ccc2c1OCC` was tested, and the AC50 was “inactive”.
For `CN1CCN(CCC=C2c3ccccc3Sc3ccc(S(=O)(=O)N(C)C)cc32)CC1`, the AC50 was 31.6 µM (active).
For `Cc1cccc(NC(=S)N(CCc2nc3cc(C)c(C)cc3[nH]2)Cc2cccnc2)c1`, the AC50 was 3.16 µM (active).
With `CC(C)NC(=O)c1ccc(-c2cccc(C(F)(F)F)c2)o1` the AC50 was “inactive”.
With `O=C(CN1CCN(c2ncccn2)CC1)NCCC1=CCCCC1` the AC50 was 2.82 µM (active).
`c1ccc(-c2nc(N3CCCCCC3)nc(-n3ccnc3)n2)cc1` was tested, and the AC50 was 14.1 µM (active).
`NS(=O)(=O)Cc1noc2ccccc12` was tested, and the AC50 was “inactive”.
For `Cc1ccccc1Oc1ncnc2oc(-c3ccccc3)cc12`, the AC50 was “inactive”.
For `CCNc1ncc2nc(-c3ccc(F)cc3)c(=O)n(C)c2n1`, the AC50 was “inactive”.
In the case of `COC(=O)C1=C(NC(=O)c2cccc(OC)c2)CCS1`, the AC50 is reported as “inactive”.
In the case of `O=C(O)CCc1ccc(-c2ccc(Cl)cc2)n1CCC(=O)O`, the AC50 is reported as “inactive”.
With `CC(C)=C[C@H]1[C@@H](COC(=O)c2ccccc2Cl)C1(C)C` the activity, negative = inhibition was -3.97% [at 11.4 µM] (inactive).
In the case of `COC(=O)C1C(=O)C2=C(CC1C)NC(=O)CC2c1cccc(C)c1` (centres undefined), the AC50 is reported as “inactive”.
With `Cc1nc2cnc(N3CCN(C)CC3)nc2n(-c2ccccc2)c1=O` the AC50 was “inactive”.
With `CNc1cc(N2CCCCCC2)ccc1[N+](=O)[O-]` the AC50 was “inactive”.
For `CCCCOC(=O)c1ccc(NC(=S)NC(=O)c2c(Cl)cnn2C)cc1`, the AC50 was “inactive”.
`CC(C)(C)NC(=S)Nc1ccc(Nc2ccccc2)cc1` was tested, and the AC50 was 14.1 µM (active).
In the case of `CC(=O)OC[C@@H]1O[C@H](C/C=N\O[C@@H](C)CN2CCCCc3nc(C)c(C)cc32)C=C[C@@H]1OC(C)=O`, the AC50 is reported as 3.16 µM (active).
With `CCn1nc2cc(C(=O)NCC34CC5CC(CC(C5)C3)C4)ccc2c1OC` the AC50 was “inactive”.
For `CCOc1ccc(CC(=O)Nc2sc(Cc3ccccc3)c(C)c2C(N)=O)cc1OCC`, the AC50 was “inactive”.
`N#Cc1cccc(NC(=O)N2CC3(CCN(C(=O)c4cnccn4)CC3)C2)c1` was tested, and the AC50 was “inactive”.
`O=C(O)c1nc(-c2ccccc2)[nH]c1C(=O)O` was tested, and the activity, negative = inhibition was -20.9% [at 11.4 µM] (inactive).
For `c1ccc(CNc2nc(-c3ccc4c(c3)OCO4)nc3ccccc23)cc1`, the AC50 was 12.6 µM (active).
In the case of `CN[C@@H]1[C@H](O[C@H]2[C@@H](O[C@@H]3[C@@H](O)[C@@H](O)[C@@H](N=C(N)N)[C@@H](O)[C@@H]3N=C(N)N)O[C@@H](C)[C@]2(O)CO)O[C@H](CO)[C@@H](O)[C@@H]1O`, the AC50 is reported as “inactive”.
In the case of `O=C(c1ccco1)N1CCC[C@@]2(CCN(C(c3ccccc3)c3ccccc3)C2)C1`, the AC50 is reported as 3.16 µM (active).
In the case of `O=C(O)[C@H]1CN(CCCP(=O)(O)O)CCN1`, the AC50 is reported as “inactive”.
In the case of `CCOC(=O)c1ccc(NC(=O)C2CCCO2)cc1` (centres undefined), the AC50 is reported as “inactive”.
`COc1ccc(/C=C/C(=O)Nc2cc(C(F)(F)F)ccc2Cl)cc1` was tested, and the AC50 was 2.82 µM (active).
In the case of `O=C1[C@@H]2[C@H]3[C@H](O)[C@H](O)C/C(=N/OC[C@@H](O)COCc4ccco4)[C@@H]3CC[C@H]2C(=O)N1c1ccc(F)cc1F`, the activity, negative = inhibition is reported as 10.9% [at 11.4 µM] (inactive).
With `CCCCCSc1nncc(=O)[nH]1` the AC50 was “inactive”.
`O=C(c1cnccn1)N1CCC2(CC1)CN(C(c1ccccc1)c1ccccc1)C2` was tested, and the AC50 was 6.31 µM (active).
With `Cc1cnc(CNc2ncncc2-c2ccc(C(=O)N(C)C)cc2)cn1` the AC50 was “inactive”.
`O=c1[nH]c2[nH]c(=S)[nH]c(=S)c2[nH]1` was tested, and the activity, negative = inhibition was -8.17% [at 11.4 µM] (inactive).
For `Cc1cccc(C(=O)NNC(=O)C2CCCO2)c1` (centres undefined), the AC50 was “inactive”.
For `CC1=C(CC(=O)O)c2cc(F)ccc2/C1=C\c1ccc(S(C)=O)cc1` (centres undefined), the AC50 was “inactive”.
With `Cc1ccc(S(=O)(=O)NCCSc2nnnn2C)cc1` the AC50 was “inactive”.
`Cc1ccc(C(=O)N2C3C=CC(C3)C2(C(F)(F)F)C(F)(F)F)cc1` (centres undefined) was tested, and the AC50 was “inactive”.
`CCOC(=O)C1CCCN(C(=O)CCn2nc(-c3ccccc3)ccc2=O)C1` (centres undefined) was tested, and the AC50 was “inactive”.
For `O=C(C1CCN(S(=O)(=O)c2cccc3nsnc23)CC1)N1CCN(c2ccccc2F)CC1`, the AC50 was “inactive”.
For `COc1ccc(OC)c2[nH]c(=O)c(CCNC(=O)COc3ccccc3)cc12`, the AC50 was “inactive”.
In the case of `Cc1c(/C=N/NC(=O)c2ccc3c(c2)OCO3)cnn1C`, the AC50 is reported as “inactive”.
`CC1(C)CC(=O)C(CCCN2C(=O)c3ccccc3C2=O)C(=O)C1` was tested, and the AC50 was “inactive”.
In the case of `COc1ccc(-c2nnc(SCc3cccc(C)c3)n2N)cc1`, the AC50 is reported as 14.1 µM (active).
`COc1ccc(NC(=O)N2CCC3(CC2)CCN(C(=O)c2cnccn2)CC3)cc1` was tested, and the AC50 was “inactive”.
For `CCOC(=O)c1cc2c(ccn2C)n1CC(=O)N1CCCC(C)C1` (centres undefined), the AC50 was “inactive”.
With `N#CCCn1c(=O)cnc2cnc(OCc3ccccc3)nc21` the AC50 was “inactive”.
With `COCCCN1C(=O)C(=O)/C(=C(/O)c2ccc(OC(C)C)c(C)c2)C1c1ccncc1` (centres undefined) the AC50 was “inactive”.
In the case of `CCNc1ncc2ncc(=O)n(C3CC3)c2n1`, the AC50 is reported as “inactive”.
In the case of `O=C(Nc1ccccc1)N1CCCC2(CCN(C(=O)c3cnccn3)CC2)C1`, the AC50 is reported as “inactive”.
For `Nc1ccc(S(=O)(=O)Nc2ncccn2)cc1`, the AC50 was “inactive”.
In the case of `COc1ccc(N(C(=O)COc2ccccc2OC)S(=O)(=O)c2ccc(C)cc2)cc1`, the AC50 is reported as “inactive”.
With `CCC(C)NC(=O)c1cnn2c(C)c3c(nc12)CCCC3` (centres undefined) the AC50 was “inactive”.
With `ON(CCc1ccccn1)Cc1ccccc1` the activity, negative = inhibition was -0.364% [at 11.4 µM] (inactive).
For `CC(C)CCn1c(Oc2ccccc2Cl)nc2c1c(=O)n(C)c(=O)n2C`, the AC50 was “inactive”.
In the case of `Cc1cc(C)n(C(=O)c2cc3c(s2)CCCC3)n1`, the AC50 is reported as “inactive”.
For `CCC[C@H](Sc1nc(N)nc2nc[nH]c12)C(=O)O`, the activity, negative = inhibition was 1.31% [at 11.4 µM] (inactive).
For `COc1ccccc1-c1ccc2ncnc(NCc3cccnc3)c2c1`, the AC50 was 7.94 µM (active).
`CC12CCC(C(=O)O)(C/C1=N\O)C2(C)C` (centres undefined) was tested, and the AC50 was “inactive”.
In the case of `CC(C)(Oc1ccc([C@@H]2CC2(Cl)Cl)cc1)C(=O)O`, the AC50 is reported as “inactive”.
`CC(=O)N[C@@H](CC(=O)O)C(=O)O` was tested, and the activity, negative = inhibition was -0.495% [at 25.6 µM] (inactive).
For `O=C(NC1CCCCC1)C1CC=CCC1C(=O)OCC(Cl)=C(Cl)Cl` (centres undefined), the AC50 was “inactive”.
In the case of `Cc1c(C(=O)O)oc2ccc(S(=O)(=O)NCc3ccc4c(c3)OCO4)cc12`, the AC50 is reported as 15.8 µM (active).
`CCOc1cc(CNCCc2ccc(S(N)(=O)=O)cc2)cc(Cl)c1OCc1ccccc1` was tested, and the AC50 was 0.355 µM (active).
`Oc1cc2c(cc1O)CN(C(=S)NCCc1ccc(Cl)cc1)CCC2` was tested, and the AC50 was 12.6 µM (active).
`C#CCSc1nnc(-c2sc(-c3ccccc3)nc2C)n1C` was tested, and the AC50 was 6.31 µM (active).
For `COc1cccc(-c2cc3nc(-c4ccccc4)cc(N4CCC5(CC4)OCCO5)n3n2)c1`, the AC50 was “inactive”.
In the case of `NC(=O)c1nn(-c2ccccc2)c(=O)cc1O`, the AC50 is reported as “inactive”.
With `O=C(CNC(=O)OCc1ccccc1)NCC(=O)N1CCCC1C(=O)OCc1ccccc1` (stereo not drawn) (Cbz-Gly-Gly-[ξP]-OBn) the AC50 was “inactive”.
% is set by controls: 0 for no effect and ±100 for the full control effect.
